Bioassay records from PubChem BioAssay.
BAZ2B inh: inhibitors of human BAZ2B bromodomain; 4.4% of 360,000 active; Potency, µM (titrated, usually from 114 µM), for the others: at the highest dose activity change, negative = inhibition, hits mostly inhibitors; AlphaScreen BAZ2B-H3K14Ac peptide displacement; further: potency means the concentration at half of the fitted maximal effect; on the % scale 0 is the no-effect control and ±100 the full control effect; nearly all actives have a fitted effect of over 60% in size
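BAZ2B (50 nM) with biotin-H3(5-23)K14Ac peptide (50 nM) in PBS pH 7.4, 0.01% Tween-20, preformed 30 min, then compound 30 min at room temperature; top concentration 110uM. AlphaScreen streptavidin donor/nickel chelate acceptor beads (10 ug/mL final), 20 min dark, signal read.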
PI5P4K alpha inh: blocks human PI5P4K alpha kinase activity | P48426 | PI5P4Kalpha enzyme, ADP-Glo luminescence, 60 min; active compounds read low | max response, % | 1.2% of 330,000 active | AID 652105; active means max response of -50% or lower; inconclusive means between -30% and -50%; inactive means -30% or higher; further: value at the top dose of about 77 µM; on the % scale 0 is the no-effect control and ±100 the full control effect
Target sequence (P48426 whole entry, looked up): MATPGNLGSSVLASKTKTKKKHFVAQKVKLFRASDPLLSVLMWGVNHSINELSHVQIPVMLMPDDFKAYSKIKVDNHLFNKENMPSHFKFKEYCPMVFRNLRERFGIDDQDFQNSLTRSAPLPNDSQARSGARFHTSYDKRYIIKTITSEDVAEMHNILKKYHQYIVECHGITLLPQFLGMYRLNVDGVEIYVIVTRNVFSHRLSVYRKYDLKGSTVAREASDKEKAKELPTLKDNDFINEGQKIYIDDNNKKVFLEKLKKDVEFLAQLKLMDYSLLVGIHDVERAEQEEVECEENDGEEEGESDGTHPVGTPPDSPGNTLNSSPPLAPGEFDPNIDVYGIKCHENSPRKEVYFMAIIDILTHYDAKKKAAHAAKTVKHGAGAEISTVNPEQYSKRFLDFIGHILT
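ADP-Glo luminescence end-point read after a 60 min room-temperature kinase reaction of PI5P4Kalpha plus substrate, initiated with ATP at 5 microM final. Buffer: 0.038 M HEPES pH 7.4, EGTA, 0.1% CHAPS, 5% DMSO.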
JMJD2A Tudor: blocks the human JMJD2A Tudor domain. O75164. AlphaScreen JMJD2A-Tudor / H3K4me3 peptide binding. 4.4% of 390,000 active. Potency, µM (highest dose often 114 µM), for inactives: at the top dose activity change, negative = inhibition, actives largely listed as inhibitors; further: potency means the concentration at half of the fitted maximal effect; on the % scale 0 is the no-effect control and ±100 the full control effect; nearly all actives have a fitted effect of over 50% in size
G9a block: G9a (human) methyltransferase inhibition; 8.8% of 350,000 active; AID 504332; Q96KQ7; G9a H3K9 monomethylation, AlphaScreen, 2 h; Potency, µM (titrated, usually from 102 µM), without a hit: at the top dose activity, negative = inhibition, actives largely listed as inhibitors; further: potency means the concentration at half of the fitted maximal effect; on the % scale 0 is the no-effect control and ±100 the full control effect; nearly all actives have a fitted effect of over 75% in size
Target sequence (Q96KQ7 913-1193 limits assumed): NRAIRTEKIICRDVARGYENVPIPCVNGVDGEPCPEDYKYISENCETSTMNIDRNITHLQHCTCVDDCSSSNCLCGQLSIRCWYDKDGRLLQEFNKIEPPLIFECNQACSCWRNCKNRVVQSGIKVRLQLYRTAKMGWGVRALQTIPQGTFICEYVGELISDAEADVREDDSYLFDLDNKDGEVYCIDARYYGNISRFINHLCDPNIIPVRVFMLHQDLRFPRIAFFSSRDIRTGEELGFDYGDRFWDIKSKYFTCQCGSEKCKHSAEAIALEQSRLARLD
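Quantitative HTS format: methyltransferase activity on a biotin-tagged H3K9 peptide is measured by AlphaScreen, using a rabbit anti-monomethyl-H3K9 antibody with streptavidin donor and anti-IgG acceptor beads. Final levels are 20 nM enzyme, 500 nM peptide, 20 uM SAM; 2 h RT.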
HP1b binding inh: inhibitors of HP1-beta chromodomain binding to methylated histone tails; P83916; Potency, µM (titrated, usually from 114 µM), inactives show at the highest dose activity change, negative = inhibition, most hits filed as inhibitors; AID 540317; 0.56% of 390,000 active; AlphaScreen HP1-beta / biotin-H3K9me3 peptide binding; further: potency means the concentration at half of the fitted maximal effect; nearly all actives have a fitted effect of over 70% in size
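HP1-beta protein (50 nM final) preincubated 30 min at room temperature with biotinylated H3(1-18)K9me3 peptide (50 nM) in PBS pH 7.4, 0.01% Tween-20, then compound added for 30 min. AlphaScreen streptavidin donor/nickel chelate acceptor beads (10 ug/mL final), 30 min dark, luminescence read.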
L3MBTL1 block: inhibitors of human L3MBTL1; Q9Y468; AlphaScreen L3MBTL1–H3K9me1 peptide binding; Potency, µM (doses to about 57.1 µM), without a hit: at the top dose activity, negative = inhibition, most hits filed as inhibitors; 0.66% of 230,000 active; AID 485360; further: potency means the concentration at half of the fitted maximal effect; on the % scale 0 is the no-effect control and ±100 the full control effect; nearly all actives have a fitted effect of over 60% in size
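Displacement of a biotinylated histone H3(1-15) peptide monomethylated at Lys9 (75 nM) from L3MBTL1 (50 nM) was measured by AlphaScreen after a 30 min room-temperature compound incubation; cefsulodin titration served as intraplate control.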
Numbers without * were called inactive; ? = inconclusive; / = no result shown; ! = not active in a repeat; [ ] = dose if it differs, or a comment. Compounds with a hit are over-represented: about 11% of the library has one in this group of screens. Unless noted, the call rests on the fitted dose curve; in most records, active means well fitted inhibition curve with a large enough effect; inconclusive means small, poorly fitted or top-dose-only effect; inactive means no such curve, though single readings can be large or run the other way.

SMILES	BAZ2B inh	PI5P4K alpha inh	JMJD2A Tudor	G9a block	HP1b binding inh	L3MBTL1 block
O=S(=O)(/N=S1\CC=CCN1S(=O)(=O)c1ccccc1)c1ccccc1 (configuration not stated)	/	-50.4*	-29.0%	/	?	/
Cc1oc(-c2ccccc2)nc1CNS(=O)(=O)c1ccc(Cl)cc1	-3.3%	/	-18.5%	13.3%[59 µM]	24.2%	/
COc1ccc(CC(=O)NCc2n[nH]c(=S)n2C)cc1	0.0%	0.6	?	44.7µM*	32.0%	-8.9%
Cc1cc2c(cc1Cl)C(c1ccc3c(c1)OCO3)CC(=O)O2 (configuration not stated)	/	/	/	18.5%	/	/
CCN(C(=O)Cc1cccs1)c1nnc(-c2cccnc2)s1	?	6.3	-19.2%	2.82µM*	33.8%	/
CCn1c(=O)sc2cc(NS(=O)(=O)c3ccc(C)cc3)ccc21	-7.8%	/	-18.8%	2.4%[59 µM]	7.7%	/
CCOc1ccc(N=Nc2ccc(O)c3ncccc23)cc1	?	0.1	?	39.8µM*	-8.4%	/
COc1ccc(CCNC(=O)c2ccc3c(c2)CCN3S(=O)(=O)c2ccccc2)cc1	1.0%	/	0.6%	-2.0%[59 µM]	43.5%	/
COCCSc1nnc(NC(=O)CSCc2ccccc2)s1	0.9%	/	-10.4%	14.1µM*	37.7%	0.3%
Cc1cc(C)nc(NN2C(=O)C=CC2=O)n1	0.9%	0.5	?	2.82µM*	?	/
Cc1ccc(S(=O)(=O)N/N=C/c2ccc(O)cc2O)cc1[N+](=O)[O-]	2.1%	-0.2	-26.9%	44.7µM*	-3.3%	-6.0%
Oc1cccc(C(Nc2nccs2)c2ccc3cccnc3c2O)c1 (configuration not stated)	28.2µM*	-23.2	31.6µM*	?	?	?
Cn1c(SCC(=O)c2ccccc2)nnc1-c1cnccn1	?	/	25.1µM*	20µM*	?	7.5%
N#Cc1cc2ccccc2nc1SCc1ccccn1	26.9%	/	0.0%	35.5µM*	50.2%	14.1%
COc1cc(/C=N/NC(=O)c2ccc([N+](=O)[O-])cc2Cl)cc(Br)c1O	2.0%	8.2	-4.1%	44.7µM*	10.1%	-4.2%
O=C(/C=C/c1ccc(-c2ccccc2[N+](=O)[O-])o1)c1ccccc1	11.2µM*	2.4	?	31.6µM*	?	?
Cc1ccc(NC(=O)CN2CCc3ccccc3C2)cc1S(=O)(=O)N(C)C	50.1µM*	-10.5	3.16µM*	10µM*	?	-22.3%
COc1ccccc1CN1C(=O)CN(C2CCCCCC2)C(=O)C1c1ccc(C)cc1 (configuration not stated)	-0.1%	/	-14.7%	-6.7%[59 µM]	42.4%	/
CCOC(=O)C1=CC(=O)CC(C)(C)O1	/	9.9	-8.9%	/	24.7%	/
COc1ccc(Cn2c(C(=O)O)c(CNCc3ccc(SC)cc3)c3ccc(OC)cc32)cc1	?	/	-27.5%	-9.6%[59 µM]	22.9%	/
CC1Cc2ccccc2N1S(=O)(=O)c1cccc(C(=O)N2CC(=O)Nc3ccccc32)c1 (configuration not stated)	-1.5%	-7.1	-27.0%	70.8µM*	15.9%	-15.5%
Clc1ccccc1CN1CCN(/N=C/C=C/c2ccco2)CC1	31.6µM*	-3.0	44.7µM*	/	?	?
Cc1ccc(O)c(/C=N/NC(=O)CN2CCCC2)c1	50.1µM*	2.3	70.8µM*	26.7%	54.7%	?
COCCCNCCCOc1ccc(C(C)(C)c2ccccc2)cc1	44.7µM*	-2.4	6.31µM*	2.82µM*	?	-0.7%
COc1cc(N/N=C/c2ccccc2O)ncn1	28.2µM*	-23.4	44.7µM*	21.7%	9.0%	?
SMILES	BAZ2B inh	PI5P4K alpha inh	JMJD2A Tudor	G9a block	HP1b binding inh	L3MBTL1 block
Cc1c(NC(=S)N/N=C/c2ccc(Br)cc2)c(=O)n(-c2ccccc2)n1C	-18.0%	-10.9	-9.4%	-46.5%	22.2%	/
Nc1[nH]nc2c1NN(c1ccc(Cl)cc1Cl)N2	25.1µM*	3.4	-23.9%	?	-0.4%	-20.9%
Cc1cc(C)c(NC(=O)Cn2c(=O)oc3cc(S(=O)(=O)N4CCCCCC4)ccc32)c(C)c1	5.5%	/	-7.0%	9.2%[59 µM]	35.3%	/
COC(=O)CSc1ncnc2scc(-c3ccccc3)c12	5.1%	2.9	53.4%	61.5%	97.3%	/
COc1cc2c(cc1OC)C1O[C@](CCCCN3C(=O)c4ccccc4C3=O)(C2)OC2=C1C(=O)CC(C)(C)C2	?	/	/	-125.7%[2.33 µM]	/	/
OCC(O)CS (configuration not stated)	/	/	/	18.9%[59 µM]	/	/
CCOc1ccc(OCC(=O)OCn2c(SC)nnc(C)c2=O)cc1	4.8%	-4.2	8.2%[57.1 µM]	?	40.1%	7.3%
O=C(Nc1ccc2nc(SCC(=O)N3CCCc4ccccc43)sc2c1)c1cccc(Cl)c1	-11.6%	/	-13.6%	-14.9%[59 µM]	28.0%	/
CCc1ccc(NC(=O)CSc2nc(=O)n(Cc3cccnc3)c3c2CCC3)cc1	-3.7%	/	-7.1%	1.9%[59 µM]	33.0%	/
CC(=O)N1CCN(C(=O)CSc2nc3c(cnn3-c3ccccc3)c(=O)[nH]2)CC1	-7.2%	-1.6	8.4%	-38.0%	28.1%	-4.0%
CCOc1ccccc1N(CC)C(=O)Cn1ncc2c([nH]c3ccccc32)c1=O	2.2%	/	5.9%	-1.1%[59 µM]	15.5%	/
O=C(CSc1nc(-c2ccccc2)cs1)Nc1nccs1	?	-3.7	-10.1%	?	30.0%	/
CC(=O)NC(c1ccc(C)cc1)c1cc(Cl)c2cccnc2c1O (configuration not stated)	0.3%	-0.8	-28.8%	-0.8%[59 µM]	32.8%	13.1%
CCn1c(/C=C2\C(=O)N(C(C)C)c3ccccc32)nc2ccccc2c1=O	39.8µM*	4.5	-7.4%[11.4 µM]	3.4%[12.7 µM]	-23.4%	?
CCOC(=O)C1=C(CN2CCN(c3cc(C)ccc3C)CC2)NC(=O)NC1c1ccc(Cl)cc1 (configuration not stated)	/	/	?	?	8.9%	/
COc1ccc(CC(=O)NNC(=S)NC(=O)c2cccnc2)cc1	10.6%	-11.1	20µM*	/	14.7%	4.0%
CCN1/C(=C/c2ccc3cc(C)cc(C)c3[n+]2CC)Sc2cc(C)ccc21	?	?	15.8µM*	15.8µM*	?	-1.8%
COc1ccc(CNC(=O)CSCc2nc(-c3ccccc3C)oc2C)cc1	-38.5%	/	-10.8%	4.2%[59 µM]	22.8%	/
CC1CCC(Nc2nc3c(-c4ccc(Cl)cc4)nnn3c3ccccc23)CC1 (configuration not stated)	26.8%	/	25.5%	20.1%[59 µM]	85.8%	/
CCCOc1ccc(C2C(=O)N(C3CCCCCC3)CC(=O)N2CCCOCC)cc1OC (configuration not stated)	-0.9%	/	-15.0%	-4.4%[59 µM]	11.0%	/
O=[N+]([O-])c1ccccc1/C=N\N1CCN(Cc2ccccc2Cl)CC1	28.2µM*	9.7	35.5µM*	/	?	-37.4%
